Experimental data published in PubChem BioAssay (Tox21).
“And” between values parts separate entries of the source, which are not always exact repeats. Equal entries are not always repeated. Inconclusive results are not listed. Where a call stands in place of a potency, no number is given. The source made the active and inactive calls. The call rests on the fitted dose curve; in most records, active means well fitted cell-killing curve with a large enough effect in the repeat runs; inconclusive means weak or mixed curves, or effect the other way; inactive means flat fitted curve, though single readings scatter.

experiment: qHTS assay to identify small molecule agonists of the sonic hedgehog signaling (Shh) pathway - cell viability counter screen (AID 1259366); details: NIH/3T3 Gli1-Luc viability, CellTiter-Fluor, 24 h; series mostly up to 92.4 µM; further: nearly all actives have a fitted effect of over 50% in size
Text: National Center for Advancing Translational Sciences [NCATS]
NIH Chemical Genomics Center [NCGC]
U.S. Environmental Protection Agency [EPA]
National Institutes of Environmental Health Sciences [NIEHS]
National Toxicology Program [NTP]
U.S. Food and Drug Administration [FDA]
The sonic hedgehog (Shh) pathway is essential for normal embryonic development. Dysregulation of the Shh pathway can cause severe developmental defects in organs. Therefore chemicals that interfere with the pathway are potential developmental toxicants. A cell line designated 3T3Gli1-Luc (DMB/OARSA/CFSAN/FDA, Laurel, MD), a NIH/3T3 derived clone containing stably integrated Gli1-Luc reporter is used to detect chemical interference of the Shh pathway, by changes in the expression of the firefly Luc gene under the control of the Gli1 transcriptional response element. This cell line was used to screen Tox21 libraries for identifying and prioritizing the potential developmental toxicants that interfere Shh pathway. The cytotoxicity of the compounds was tested in parallel by measuring the cell viability using CellTiter-Fluor assay system (Promega, Madison, WI) in the same wells.
Tox21 Assay Protocol Summary:
3T3 Gli1-Luc cells were dispensed at 2,000 per well in 5uL of culture medium into white solid bottom 1536-well plates (Greiner Bio-One, Monroe, NC) using a Multidrop Combi (Thermo Scientific, Waltham, MA) dispenser. The assay plates were incubated at 37 C and 5% CO2 for 4hr, and then 23nL of compounds dissolved in DMSO and positive control were transferred using a Pintool station (Wako, San Diego, CA). The assay plates were incubated at 37C and 5% CO2 for 24hr. For viability read, after 23hr of compound treatment, 1uL of CellTiter-Fluor reagent (Promega Corporation, Madison, WI) was added to each well of the assay plates using Flying Reagent Dispenser (FRD, Aurora Discovery, San Diego, CA) and incubated the assay plates at 37C for 1hr. The fluorescence signal was quantified using a ViewLux plate reader (Perkin Elmer, Shelton, CT).
Potency means the concentration at half of the fitted maximal effect.

Structure (SMILES) | Potency
COc1ccc(C(Cl)=C(c2ccc(OC)cc2)c2ccc(OC)cc2)cc1 | inactive
Nc1c(N=Nc2ccc(-c3ccc(N=Nc4cc(S(=O)(=O)O)c5ccccc5c4N)cc3)cc2)cc(S(=O)(=O)O)c2ccccc12 | 17.2 µM (active)
O=C1NC(=O)C(c2ccccc2)(c2ccccc2)N1 | inactive
Cn1c(=O)c2c(ncn2C)n(C)c1=O | inactive
F[B-](F)(F)F | inactive
O=CC(=O)c1ccccc1 | inactive
CCCCC1(COC(=O)CCC(=O)O)C(=O)N(c2ccccc2)N(c2ccccc2)C1=O | inactive
CCCCOC(=O)c1ccc(O)cc1 | inactive
Cc1cccc(C)c1 | inactive
O=c1[nH]cnc2c1ncn2[C@H]1CC[C@@H](CO)O1 | inactive
O=C(Nc1ncc([N+](=O)[O-])s1)c1cccs1 | inactive
COc1ccc(OC(F)(F)F)cc1CN[C@H]1CCCN[C@H]1c1ccccc1 | 48.6 µM (active)
NS(=O)(=O)O | inactive
CC1(C)S[C@@H]2[C@H](NC(=O)[C@H](N)c3ccccc3)C(=O)N2[C@H]1C(=O)O | inactive
CCN(CC)C(=O)c1cccc(C)c1 | inactive
CN[C@H]1CC[C@@H](c2ccc(Cl)c(Cl)c2)c2ccccc21 | inactive
CCCCNC(=O)NS(=O)(=O)c1ccc(C)cc1 | inactive
CC(=O)Nc1c(I)c(NC(C)=O)c(I)c(C(=O)O)c1I | inactive
CN1[C@@H]2CC(OC(=O)[C@H](CO)c3ccccc3)C[C@H]1[C@@H]1O[C@@H]12 (stereo not given in full) | inactive
C1CCC(C(CC2CCCCN2)C2CCCCC2)CC1 (stereo not given) | 13.3 µM (active)

Structure (SMILES) | Potency
NC(=O)c1cccnc1 | inactive
C1=CC2C3C=CC(C3)C2C1 (stereo not given) | inactive
CN1CCC[C@H]1c1cccnc1 | inactive
CC(C)c1c(C(=O)Nc2ccccc2)c(-c2ccccc2)c(-c2ccc(F)cc2)n1CC[C@@H](O)C[C@@H](O)CC(=O)O | inactive
CN(C)C(=O)Nc1ccc(Cl)c(Cl)c1 | inactive
C[C@](N)(Cc1ccc(O)c(O)c1)C(=O)O | inactive
CC12CCC(CC1)C(C)(C)O2 | inactive
CN(C)C(=S)SC(=S)N(C)C | 3.14 µM (active) and 545 nM (active) and 2.11 µM (active)
O=C(O)CC(O)C(=O)O (stereo not given) | inactive
O=C1OC2(c3ccccc31)c1cc(Br)c(O)c(Br)c1Oc1c2cc(Br)c(O)c1Br | inactive
CCCCCCCCCCCC[N+](C)(C)Cc1ccccc1 | 53.4 µM (active) and 52.8 µM (active) and 16.8 µM (active)
NC1CCCCC1 | inactive
CCCC[P+](CCCC)(CCCC)CCCC | inactive
O=S1(=O)OC(c2ccc(O)cc2)(c2ccc(O)cc2)c2ccccc21 | 27.3 µM (active) and 11.9 µM (active)
Oc1ccccc1 | inactive
CCCCCCCC(=O)OCC(COC(=O)CCCCCCC)OC(=O)CCCCCCC | inactive
Cc1ncc([N+](=O)[O-])n1C | inactive
Nc1ccc(O)c([N+](=O)[O-])c1 | 43.3 µM (active)
Cc1cc(C)nc(NS(=O)(=O)c2ccc(N)cc2)n1 | inactive
Nc1ccc(S(N)(=O)=O)cc1 | inactive
